DPM-DC inhibit: S. pneumoniae DPM-DC inhibitors, primary screen, biochemical, PK/LDH-coupled NADH fluorescence | diphosphomevalonate decarboxylase (Streptococcus pneumoniae D39) | purified DPM-DC | calls only at 10 µM | 65,000 tested, 0.49% active | AID 556, 2006;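 active = the 320 compounds with the highest percent inhibition in the single-dose primary screen, excluding strongly autofluorescent ones, cut at about 32% in these data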;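 note: kinetic rate of NADH fluorescence loss reporting ADP formed by the decarboxylase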
Spn PMK inh: S. pneumoniae PMK inhibitors, primary screen, biochemical, mevalonate pathway, pilot trial included; purified PMK, PK/LDH-coupled NADH absorbance 340 nm; 65,000 tested, 0.49% active; inhibition, % at 10 µM; AID 539, 2006; phosphomevalonate kinase (Streptococcus pneumoniae D39);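 active = top-ranked compounds by inhibition in the single 10 µM screen, taking a fixed number of the strongest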;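 note: 0% = full reaction with DMSO carrier and 100% = background rate without enzyme reaction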
NADH coupling: inhibitors of PK/LDH coupling enzymes, profiling panel, artefact control, biochemical, MLSMR library. IC50, µM (titrated, usually from 10 µM), inactives show top-dose inhibition. 65,000 tested, 0.02% active. coupled PK/LDH NADH assays, four targets;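 active = single-dose screening hits from any of four coupled enzyme assays that gave an IC50 when retested across doses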;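 note: the DPM-DC format reads NADH fluorescence rather than 340 nm absorbance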
Fluor 339 460: intrinsic fluorescence of library compounds, ex339/em460 – biochemical, MLSMR library, data from DPM-DC assay, artefact control, profiling panel; 65,000 tested, 5.5% active; compound autofluorescence, ex339/em460 nm, NADH buffer; stronger effect = higher value; 1 = no-compound wells, NADH background; fluorescence fold increase at 10 µM; AID 709, 2007;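 active = at 10 µM, mean starting fluorescence two-fold or more over control wells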;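 note: signal is the first read of a kinetic run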
Spn MK inh: S. pneumoniae MK inhibitors, primary screen, biochemical, PK/LDH-coupled NADH absorbance; mevalonate kinase [Streptococcus pneumoniae D39]; purified MK, PK/LDH-coupled NADH absorbance 340 nm; inhibition, % at 10 µM; 65,000 tested, 0.48% active; AID 555, 2006;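 active = ranked among the strongest by inhibition in the single 10 µM screen, a fixed top-ranked set picked for dose follow-up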
A340 absorber: compound light absorbance at 340 nm, profiling panel, artefact control, biochemical, MLSMR library, data from PS, PMK, MK assays | compound absorbance at 340 nm, fold over control | fold change at 10 µM | 65,000 tested, under 10 active;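 active = at 10 µM dose, initial 340 nm absorbance at least 2 fold that of control wells; inactive = change under 2 fold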;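 note: initial absorbance extrapolated from kinetic A340 decline of NADH oxidation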
Starred values were filed as active, the others as inactive. Rows were chosen to be rich in hits. Some 6.5% of all compounds tested hit in one or more screens of this group.

`Cc1sc2nc3ccc(N4CCCC4)nn3c(=O)c2c1C` gave Spn PMK inh 3.0, NADH coupling 5.0%, Fluor 339 460 2.06*, Spn MK inh 7.0 and A340 absorber 1.12.
`COc1ncnc(OC)c1NC(=O)c1ccc(F)cc1` gave DPM-DC inhibit inactive, Spn PMK inh 10.0, NADH coupling 33.0%, Fluor 339 460 0.76, Spn MK inh 63.0* and A340 absorber 0.98.
Screening CCc1ccc2[nH]c(=O)c(CN(Cc3ccc(OC)cc3)Cc3nnnn3CCOC)cc2c1 returned DPM-DC inhibit inactive, Spn PMK inh 0.0, NADH coupling 6.0%, Fluor 339 460 1.35, Spn MK inh 9.0 and A340 absorber 1.06.
COc1ccc2oc(=O)c(NC(=O)C3CCCCC3)cc2c1 was read as Spn PMK inh 14.0, NADH coupling 8.0%, Fluor 339 460 4.18*, Spn MK inh 1.0 and A340 absorber 1.05.
Screening CCNc1cc2n(c(=O)n1)CCc1cc(OC)c(OC)cc1-2 returned DPM-DC inhibit inactive, Spn PMK inh 0.0, NADH coupling 6.0%, Fluor 339 460 2.69*, Spn MK inh 1.0 and A340 absorber 1.17.
For Cn1nnc(NCc2cc(Br)ccc2OCc2cccs2)n1 the results were DPM-DC inhibit inactive, Spn PMK inh 2.0, NADH coupling 5.0%, Fluor 339 460 1.07, Spn MK inh 12.0 and A340 absorber 1.03.
Screening Cc1ccc(C)c(-c2nnc(OCC(=O)Nc3cc(C)on3)c3ccccc23)c1 returned DPM-DC inhibit inactive, Spn PMK inh 12.0, NADH coupling 6.0%, Fluor 339 460 1.08, Spn MK inh 5.0 and A340 absorber 0.98.
For O=S(=O)(c1ccc2c(c1)C(=NO)c1cc(S(=O)(=O)N3CCCCC3)ccc1-2)N1CCCCC1 the results were DPM-DC inhibit inactive, Spn PMK inh 8.0, NADH coupling 6.0%, Fluor 339 460 2.02*, Spn MK inh 9.0 and A340 absorber 1.04.
Screening CCCCN(CCCC)CCn1cnc2c([nH]c3ccc(OC)cc32)c1=O returned Spn PMK inh 11.0, NADH coupling 2.0%, Fluor 339 460 2.3*, Spn MK inh 0.0 and A340 absorber 1.01.
Screening C=CCn1c(Cc2cccs2)nnc1SCC(=O)Nc1cc(OC)cc(OC)c1 returned DPM-DC inhibit inactive, Spn PMK inh 19.0, NADH coupling 8.0%, Fluor 339 460 1.12, Spn MK inh 5.0 and A340 absorber 1.04.
`c1cncc(Nc2nc(-c3cccs3)cs2)c1` gave DPM-DC inhibit inactive, Spn PMK inh 0.0, NADH coupling 3.0%, Fluor 339 460 1.12, Spn MK inh 7.0 and A340 absorber 1.03.
Screening Cc1ccc(CN2CC34C=CC(O3)C(C(=O)NCc3ccc5c(c3)OCO5)C4C2=O)cc1 (configuration not stated) returned DPM-DC inhibit inactive, Spn PMK inh 0.0, NADH coupling 3.0%, Fluor 339 460 1.08, Spn MK inh 9.0 and A340 absorber 1.06.
C=CCOc1nc2c(c(=O)n(C)c(=O)n2C)n1Cc1c(Cl)cccc1Cl was read as DPM-DC inhibit inactive, Spn PMK inh 8.0, NADH coupling 1.0%, Fluor 339 460 1.05, Spn MK inh 1.0 and A340 absorber 1.
Screening CCN(CC)S(=O)(=O)c1ccc(NC2c3ncccc3C(=O)N2Cc2ccccc2)cc1 (configuration not stated) returned DPM-DC inhibit inactive, Spn PMK inh 12.0, NADH coupling 21.0%, Fluor 339 460 1.08, Spn MK inh 50.0* and A340 absorber 1.07.
`COc1ccc(-c2cc3nc4c(c(=O)n3[nH]2)CCC4)cc1` gave Spn PMK inh 0.0, NADH coupling 7.0%, Fluor 339 460 2.1*, Spn MK inh 13.0 and A340 absorber 1.03.
CC1CC(C)CN(c2oc(-c3ccccc3Cl)nc2C#N)C1 (configuration not stated) was read as Spn PMK inh 0.0, NADH coupling 3.0%, Fluor 339 460 3.22*, Spn MK inh 5.0 and A340 absorber 1.09.
`COC(=O)c1c(C(=O)OC)c2cc(C)ccn2c1Cl` gave Spn PMK inh 8.0, NADH coupling 10.0%, Fluor 339 460 3.4*, Spn MK inh 11.0 and A340 absorber 1.1.
`O=S(=O)(Nc1ccc(-c2nc3cccnc3s2)cc1)c1cccs1` gave Spn PMK inh 14.0, NADH coupling 10.0%, Fluor 339 460 2.08*, Spn MK inh 5.0 and A340 absorber 1.29.
For COc1ccc(NC(=O)CCc2nc(-c3ccccc3F)no2)cc1 the results were DPM-DC inhibit inactive, Spn PMK inh 10.0, NADH coupling 2.0%, Fluor 339 460 1.08, Spn MK inh 4.0 and A340 absorber 1.
Cc1nc2c(c(=O)n1CCC(C)C)c1nc3ccccc3nc1n2Cc1ccc2c(c1)OCO2 was read as DPM-DC inhibit inactive, Spn PMK inh 3.0, NADH coupling 2.0%, Fluor 339 460 1.33, Spn MK inh 2.0 and A340 absorber 1.05.
Screening O=C(C1CCCN(S(=O)(=O)c2cccc3cccnc23)C1)N1CCc2ccccc21 (configuration not stated) returned DPM-DC inhibit inactive, Spn PMK inh 11.0, NADH coupling 5.0%, Fluor 339 460 1.18, Spn MK inh 4.0 and A340 absorber 1.07.
O=c1oc2ccc(Br)cc2cc1-c1nc2ccccc2o1 was read as DPM-DC inhibit inactive, Spn PMK inh 6.0, NADH coupling 10.0%, Fluor 339 460 2.27*, Spn MK inh 9.0 and A340 absorber 1.01.
Screening Nc1nc2c(c3c1c(=O)oc1ccccc13)CCCCC2 returned Spn PMK inh 12.0, NADH coupling 8.0%, Fluor 339 460 2.21*, Spn MK inh 4.0 and A340 absorber 1.08.
`c1csc(-c2nnsc2-c2nc3ccccc3[nH]2)c1` gave DPM-DC inhibit inactive, Spn PMK inh 8.0, NADH coupling 3.0%, Fluor 339 460 1.22, Spn MK inh 2.0 and A340 absorber 1.03.
Screening CCOc1ccc(NC(=O)CN(C)c2nnnn2-c2ccccc2)cc1OCC returned DPM-DC inhibit inactive, Spn PMK inh 2.0, NADH coupling 4.0%, Fluor 339 460 1.07, Spn MK inh 10.0 and A340 absorber 1.04.
`CC1(C(=O)NC2CCCCCCC2)CCC(=O)N1Cc1ccco1` (configuration not stated) gave DPM-DC inhibit inactive, Spn PMK inh 31.0*, NADH coupling 11.0%, Fluor 339 460 1.04, Spn MK inh 2.0 and A340 absorber 1.

Screens deposited in PubChem BioAssay by SRMLSC.
